Data as given in PubChem BioAssay AID1789 (The Scripps Research Institute Molecular Screening Center, 2009).
The whole screen tested about 290,000 compounds, of which about 2,700 (0.93%) were called active. For the sample, actives were picked, then their nearest neighbours and some compounds at random. A number with no mark means an inactive call.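 Rule for the calls: active = inhibition above the screen-wide mean plus 3 SD, computed separately per campaign (cut at about 16% in these data); inactive = the rest.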

tested on: Heat shock protein HSP 90 (rabbit reticulocyte lysate; luciferase refolding); experiment: inhibitors of HSP90 chaperone activity – cell lysate, luminescence, primary screen (AID 1789); conditions: 3 h, at 5.6 µM, active compounds read high;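 note: 0% = DMSO wells and 100% = 60 µM geldanamycin wells; inhibitors lower the luminescence because luciferase stays unfolded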

Going from `Cc1ccc(S(=O)(=O)NCC(=O)Nc2ccc3c(c2)OCCO3)cc1` to `O=C(Cc1ccccc1)NNS(=O)(=O)c1ccc([N+](=O)[O-])cc1`, the inhibition falls from 5.88% to -2.29%.

First: O=c1c2ccccc2nc(N/N=C/c2ccccc2)n1O
Second: O=C(Nn1cnc2ccccc2c1=O)c1ccccc1
The inhibition of the first is higher: -0.57% for the first, -3.95% for the second.

Compared with `CC(C)C[C@H](NC(=O)N1CC(=O)Nc2ccccc21)C(=O)N[C@H](Cc1ccccc1)C(=O)O`, `COC(=O)[C@@H](Cc1ccccc1)NC(=O)NCCc1ccccc1` is higher in inhibition: -4.11% for the first, 5.73% for the second.

Compared with `CC1(C)SC2C(NC(=O)COc3ccccc3)C(=O)N2C1C(=O)O` (stereo not given), `O=C(CCc1c[nH]c2ccccc12)NCCOc1ccccc1` is higher in inhibition: -3.05% for the first, -0.52% for the second.

Compared with `CCC1(CC)NC(=O)N(Cc2nc3ccccc3s2)C1=O`, `COc1ccc(C2=NN(c3nc4ccccc4s3)C(=O)C2)cc1` is lower in inhibition: 1.16% for the first, 0.61% for the second.

Compared with `O=[N+]([O-])c1ccc(F)cc1Oc1nc(-c2cccnc2)nc2ccccc12`, `COCCNc1ccc(-c2n[nH]c(=O)c3ccccc23)cc1[N+](=O)[O-]` is lower in inhibition: 2.73% for the first, 1.55% for the second.

Compared with `CS(=O)(=O)N1CCN(C(=O)Cc2ccccc2)CC1`, `O=C(c1cccc(Br)c1)N1CCN(C2=NS(=O)(=O)c3ccccc32)CC1` is higher in inhibition: -2.11% for the first, -0.31% for the second.

Going from `COc1ccc(-c2cc(C(=O)N3CCN(c4ccc(F)cc4)CC3)no2)cc1` to `Cc1ccc(C)c(OCc2cc(C(=O)N3CCN(c4cnccn4)CC3)no2)c1`, the inhibition falls from -0.04% to -6.08%.

Compared with `COc1ccc(C)cc1NC(=O)CSc1ccc(Cl)cc1`, `COc1ccc(Cl)cc1NC(=O)c1cccc(N2C(=O)C3CC=CCC3C2=O)c1` (stereo not given) is lower in inhibition: 1.35% for the first, -3.52% for the second.

First: COc1ccc(Cl)cc1NC(=O)CN1CCN(C(=O)N2CCOCC2)CC1
Second: O=C(CN1C(=O)COc2ccc(Cl)cc21)N1CCOCC1
The inhibition of the first is lower: -1.78% for the first, 4.17% for the second.

First: Cc1ccc(NC(=O)C2CCCN2C(=O)OCc2ccccc2)cc1C (stereo not given)
Second: COc1ccc(NC(=O)N2CCCC2C(=O)NCc2ccccc2Cl)cc1 (stereo not given)
The inhibition of the first is higher: -2.49% for the first, -3.61% for the second.

Compared with `CCOC(=O)c1ccccc1NS(=O)(=O)c1c(C)nc2sccn2c1=O`, `COc1cccc(CNS(=O)(=O)c2ccc3c(c2)CC(C)N3C(C)=O)c1` (stereo not given) is higher in inhibition: -1.63% for the first, -0.03% for the second.

Compared with `Cn1c(=O)c2c(nc(CN3CCOCC3)n2Cc2ccccc2)n(C)c1=O`, `CCN1CCN(Cc2nc3c(c(=O)n(C)c(=O)n3C)n2CC(=O)c2ccccc2)CC1` is lower in inhibition: 8.36% for the first, 0.91% for the second.

Compared with `NNC(=O)c1nnn(-c2nonc2N)c1CN1CCCC1`, `O=C(COc1nsnc1N1CCOCC1)Nc1ccccc1Cl` is lower in inhibition: 2.68% for the first, -3.12% for the second.

Going from `O=C(C1CCN(Cc2ccc(Cl)cc2)CC1)N1CCN(Cc2ccc3c(c2)OCO3)CC1` to `O=C(Nc1ccc(CN2CCOCC2)cc1)c1cc(Cl)ccc1Cl`, the inhibition falls from 3.57% to -0.42%.

Going from `Cc1cccnc1CCNC(=O)C1CCC(=O)N(Cc2cccc(F)c2)C1` (stereo not given) to `NC(=O)Cc1ccc2c(c1)[nH]c1ccccc12`, the inhibition rises from -3.21% to 5.37%.

Going from `Oc1ccc(N=Nc2nccs2)c(O)c1` to `Cc1cc(N=Nc2ccc3ccccc3c2)ccc1O`, the inhibition falls from 0.13% to -3.33%.

Going from `c1ccc(NCc2cccc3ccccc23)nc1` to `O=C(Cc1ccccc1)Nc1ccc(C(=O)Nc2ccccc2C(=O)O)cc1`, the inhibition rises from -0.19% to 2.96%.

Compared with `CCc1ccc(S(=O)(=O)N/N=C\c2ccc([N+](=O)[O-])o2)cc1`, `Cc1ccc(NC(=O)C(=O)NCc2ccc(/C=N/NC(=O)c3c(C)nc4cc(C)ccn34)o2)cc1` is higher in inhibition: -5.89% for the first, 0.35% for the second.

First: COc1cccc(OCCOc2cccc(/C=N/n3cnnc3)c2)c1
Second: CCOc1cccc(-n2nnnc2-c2ccc(OC)cc2)c1
The inhibition of the first is higher: 10.3% for the first, 1.88% for the second.

Compared with `CN(C)c1ccc(-n2cccc2/C=C2/SC(=Nc3ccc(F)cc3)NC2=O)cc1`, `Cc1ccc(C(=O)NN(CCC#N)C2=NS(=O)(=O)c3ccccc32)cc1` is lower in inhibition: -2.27% for the first, -2.85% for the second.

First: CCc1nc(N2CCN(C(C)=O)CC2)c2c3c(sc2n1)CCCC3
Second: CCN(CC)Cc1nc2sc(C)c(C)c2c(=O)[nH]1
The inhibition of the first is lower: 0.58% for the first, 2.4% for the second.

Compared with `O=C(O)Cc1sc(-c2ccccc2)nc1-c1cccs1`, `COc1cc(C2C(C(=O)OCCC#N)=C(C)NC3=C2S(=O)(=O)c2ccccc23)cc(OC)c1OC` (stereo not given) is higher in inhibition: -2.42% for the first, 3.37% for the second.

Going from `COc1ccc(NC(=O)NN2CCN(C)CC2)c(OC)c1` to `Cc1sc2nc(COC(=O)C(NC(=O)c3ccc(Cl)cc3Cl)C(C)C)[nH]c(=O)c2c1C` (stereo not given), the inhibition falls from -1.29% to -3.91%.

In the case of `O=c1c2ccccc2ncn1/N=C/c1ccccc1`, the inhibition is reported as 16.4% (active).
In the case of `COC(=O)C1[C@H]2SC(C)(C)C(C(=O)OC)N2C(=O)N1Cc1nc2ccccc2s1` (stereo not given in full), the inhibition is reported as 26.1% (active).
For `O=C(Cc1ccccc1)N1CCN(S(=O)(=O)c2ccc([N+](=O)[O-])cc2)CC1`, the inhibition was 20% (active).
In the case of `COc1ccc(Cl)cc1NC(=O)Cn1nc(-c2ccc(C)cc2)n(C)c1=S`, the inhibition is reported as 17.9% (active).
`CCOC(=O)N1CCN(Cc2nc3c(c(=O)n(C)c(=O)n3C)n2Cc2ccccc2)CC1` was tested, and the inhibition was 57.6% (active).
With `Oc1ccc2ccccc2c1N=Nc1nccs1` the inhibition was 16.9% (active).
In the case of `CN(C)c1ccc(-n2cccc2/C=N/n2cnnc2)cc1`, the inhibition is reported as 54.3% (active).
`O=C(Nc1ccccc1C(=O)O)c1ccc(N2C(=O)C3CC=CCC3C2=O)cc1` (stereo not given) was tested, and the inhibition was 19.6% (active).
With `NC(=O)Cc1ccc2sc(-c3ccccc3)nc2c1` the inhibition was 16.4% (active).
With `COc1ccc(-n2nnnc2-c2nc3ccccc3s2)cc1` the inhibition was 19.1% (active).
With `COc1cc(C(=O)NN(CCC#N)C2=NS(=O)(=O)c3ccccc32)cc(OC)c1OC` the inhibition was 26.7% (active).
With `Cc1sc2nc(CSCC(=O)Nc3c(Cl)cccc3Cl)[nH]c(=O)c2c1C` the inhibition was 35.8% (active).
